NPC1 promoter act: activates the NPC1 promoter; Huh7 NPC1 promoter luciferase reporter, 24 h; 320,000 compounds, 2.4% hits; AID 485313; Potency, µM (series often up to 9.22 µM), without a hit: top-dose activation, usual class: activators; note: % of control where 0% means no effect; nearly all actives have a fitted effect of over 60% in size
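Luminescence from an NPC1 promoter-driven luciferase reporter in stably transfected Huh7 cells was measured after 24 h compound treatment at 37 °C, followed by 10 min ambient incubation with luciferase detection reagent.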
SMN2 splice enh: enhancers of SMN2 splice variant expression; HEK293 SMN2-luciferase splicing reporter, luminescence, 30-36 h; Potency, µM (titrated, usually from 46.1 µM), for the others: at the highest dose activity change, positive = activation, usual class: activators; 210,000 compounds, 2.8% hits; AID 1458; note: % of control where 0% means no effect; nearly all actives have a fitted effect of over 55% in size
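HEK293 cells carry an SMN2 […]–luciferase reporter in which exon 7 inclusion puts luciferase in frame. Cells were plated 10-12 h before compound addition, then incubated 30-36 h at 37C. ONE-Glo luminescence was read; sodium butyrate at 4.5 mM final served as control.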
Rab9 prom act: activates the Rab9 promoter; Huh7 Rab9 promoter-luciferase reporter, luminescence, 24 h; Potency, µM (series often up to 9.22 µM), for the others: at the top dose activation, negative = inhibition, usual class: activators; 320,000 compounds, 2.8% hits; note: % of control where 0% means no effect; nearly all actives have a fitted effect of over 60% in size
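Luminescence from Amplite-detected luciferase (10 minutes, ambient) reports Rab9 promoter activation. Before that, stable Rab9-luciferase Huh7 cells (1500/well, reduced-serum OP-MEM I plus 10% FBS) were exposed to compound for 24 hours at 37C.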
KinaseGlo FLuc: counter-screen: inhibitors of Kinase-Glo firefly luciferase; Kinase-Glo luciferase, ATP luminescence, 8 min; Potency, µM (doses to about 38.3 µM), without a hit: top-dose activity change, negative = inhibition, actives largely listed as inhibitors; 200,000 compounds, 0.28% hits; note: % is set by controls: 0 for no effect and ±100 for the full control effect; nearly all actives have a fitted effect of over 60% in size
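Light output from Kinase-Glo luciferase with luciferin and 10 uM ATP in 50 mM imidazole pH 7.2, KCl, MgCl2, Tween 20, BSA; compound pin-delivered, 8-min ambient incubation, then luminescence read.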
FLuc counter: inhibits or activates purified firefly luciferase, miR-21 counter-screen | purified FLuc, Km substrates, luminescence inhibition | 360,000 compounds, 6.9% hits | P08659 | Potency, µM (top dose mostly 57.5 µM), for the others: top-dose activity change, negative = inhibition, actives largely listed as inhibitors;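 note: plate controls were vehicle for no effect and reference inhibitor for full effect; nearly all actives have a fitted effect of over 55% in size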
Target sequence (P08659 whole entry, looked up): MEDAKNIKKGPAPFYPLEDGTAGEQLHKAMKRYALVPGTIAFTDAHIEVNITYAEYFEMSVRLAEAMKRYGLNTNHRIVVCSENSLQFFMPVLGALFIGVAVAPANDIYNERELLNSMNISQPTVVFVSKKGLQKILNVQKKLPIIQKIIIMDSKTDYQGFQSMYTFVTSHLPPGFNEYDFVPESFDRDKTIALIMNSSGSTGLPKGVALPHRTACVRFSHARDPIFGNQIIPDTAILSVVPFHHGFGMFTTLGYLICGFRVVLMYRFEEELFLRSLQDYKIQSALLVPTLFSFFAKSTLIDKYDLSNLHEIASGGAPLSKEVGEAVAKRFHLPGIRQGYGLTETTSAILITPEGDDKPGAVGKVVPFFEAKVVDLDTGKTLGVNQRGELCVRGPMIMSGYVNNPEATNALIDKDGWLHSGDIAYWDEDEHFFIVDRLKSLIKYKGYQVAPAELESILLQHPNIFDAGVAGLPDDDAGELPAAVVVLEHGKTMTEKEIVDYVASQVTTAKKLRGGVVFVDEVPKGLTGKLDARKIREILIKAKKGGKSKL
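Biochemical qHTS of compounds, final roughly 60 µM downward over six points, against 10 nM purified firefly luciferase using Km concentrations of substrates (10 uM D-luciferin, 10 uM ATP) in Tris acetate pH 7.5 buffer; luminescence output.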
* = called active by the depositor; ? = inconclusive; . = no result shown; ! = not active in a repeat; [ ] = dose if it differs, or a comment. Rows were chosen to be rich in hits. Some 7.3% of all compounds tested hit in one or more screens of this group. Calls come from the whole dose curve; as a rule, active = well fitted curve in the direction sought with a large enough effect; inconclusive = small, poorly fitted or top-dose-only effect, or another doubt; inactive = no such curve, though single readings can be large; an effect the other way counts as inactive or inconclusive. Potency is the fitted concentration of half-maximal effect.

SMILES	NPC1 promoter act	SMN2 splice enh	Rab9 prom act	KinaseGlo FLuc	FLuc counter
Cc1ccc(SCC(=O)N=C2NC(=O)CS2)cc1	-15%	.	3%	.	15µM*
Cc1ccc2c(c1)NC(=O)C(CC(=O)Nc1ccccc1Cl)O2 (stereo not drawn)	.	0%	.	.	1%
COc1ccc(C(=O)Nc2ccc(SC(F)F)cc2)cc1	2.2µM*	?	0.79µM*	0%	3µM*
Cc1cccc(C)c1NC(=O)c1nc(SC(C)C)ncc1Cl	.	-7%	.	.	-10%
[O-]/[N+](=C\c1cccc(Br)c1)c1ccccc1	2%	27%	19%	?	24µM*
CCOC(=O)CNC(=O)c1ccc(C)cc1	0%	10%	2%	-8%	13µM*
COc1cc(C(=O)Nc2ccc(NC(=O)c3ccco3)nc2)cc(OC)c1OC	-2%	9%	9%	0%	0%
CCCCn1cnc2cc(NCc3ccccc3Cl)ccc21	.	18%	.	.	24µM*
CS(=O)(=O)c1ccc(C(=O)Nc2ccc(-c3nc4ccccc4[nH]3)cc2)cc1	?	.	2.5µM*	.	2%
CCOC(=O)N1CCc2c(sc(NCc3cccs3)c2C(=O)Nc2cc(Cl)ccc2OC)C1	.	.	.	.	-6%
Cc1ccc(OCC(=O)Nc2nnc(C3CCCO3)s2)c(Br)c1 (stereo not drawn)	2%	4%	-3%	0%	?
O=C(OCC(=O)c1c[nH]c2ccccc12)c1cccc([N+](=O)[O-])c1	16%	.	13%	.	17µM*
Cc1[nH]n(-c2ccccc2)c(=O)c1C=Nc1cnc2ccccc2c1	-4%	6%	0%	-4%	-19%
COc1ccccc1C(=O)Nc1ccc2[nH]ncc2c1	0%	.	22%	.	?
CCCSc1ncc(Cl)c(C(=O)Nc2sc3c(c2C(=O)OC)CCCC3)n1	.	2%	.	.	1%
Cc1ccc(N2C(=O)C(CC(=O)Nc3ccccc3)N(CCC3=CCCCC3)C2=O)cc1 (stereo not drawn)	.	6%	.	.	?
CC(=O)c1c(C)[nH]c(C(=O)NCCc2ccc(Cl)cc2)c1C	8%	4%	14%	0%	-19%
CCOC(=O)c1cnc(SCC(=O)c2ccc(Cl)cc2)nc1N	9%	-9%	1%	-2%	-2%
O=C(Oc1ccc2ccccc2c1)c1ccccc1	0%	-12%	-2%	16%	2.4µM*
COC(=O)CNC(c1ccccc1)c1cc(Br)ccc1NC(=O)c1ccccc1 (stereo not drawn)	.	-17%	.	.	-1%
CCn1c(C)c(/C=N/Nc2nc3ccccc3s2)c2ccccc21	?	-25%	12%	-5%	13µM*
CSc1ccc(/C=C/C(=O)c2ccc(NC(C)=O)cc2)cc1	13%	5%	18%	2%	3µM*
CC(C)(C)c1ccc(C(=O)c2c[nH]c(C(=O)NCCCn3ccnc3)c2)cc1	24%	-50%	5%	1%	19µM*
CN(C)c1ccc(CNC(=O)C2CCN(S(=O)(=O)c3ccc4c(ccn4C)c3)CC2)cc1	.	.	.	.	-3%
COC(=O)c1cc(C(=O)c2ccc(C(C)(C)C)cc2)c[nH]1	13%	15%	28%	-1%	19µM*
SMILES	NPC1 promoter act	SMN2 splice enh	Rab9 prom act	KinaseGlo FLuc	FLuc counter
N.N.N.N.N.N.N.N.N.N.N.N.N.N.O.O.[Ru+4].[Ru+5].[Ru+5]	-12%[46.1 µM]	.	-11%[46.1 µM]	.	.
COc1ccccc1N1CCN(C(=O)CSc2nc(-c3ccc(C(C)C)cc3)no2)CC1	.	.	.	.	2.1µM*
CC1=NN(c2ccccc2)C(=O)/C1=C\c1c(C)[nH]n(-c2ccccc2)c1=O	3%	-22%	0%	-2%	?
Cc1cc(C(=O)N/N=C/c2c(C)nn(-c3ccccc3)c2C)n[nH]1	20%	.	22%	.	17µM*
Cc1ccc(NC(=O)C(NCc2ccccn2)c2ccccc2)cc1 (stereo not drawn)	3%	-13%	2%	-2%	17µM*
COc1ccc(-c2cc(C(=O)N3CCCC(C(F)(F)F)C3)c3ccccc3n2)cc1 (stereo not drawn)	-1%	.	-7%	.	6µM*
CCNC(=O)c1c(NC(=O)Cc2coc3cc(C)cc(C)c23)sc2c1CCCC2	.	8%	.	.	-2%
Cc1cc(C2=NNC(=NCc3ccccc3)SC2)c(C)n1-c1c(C)n(C)n(-c2ccccc2)c1=O	-1%	-1%	-1%	1%	5%
Clc1cccc(Nc2nc(-c3ccncc3)cs2)c1	-5%	.	-2%	0%	-3%
COc1ccccc1-n1c(=O)n(C)c2c(C(N)=O)nc(-c3cc(OC)c(OC)c(OC)c3)nc21	.	.	.	.	-4%
C[C@]1(c2ccccc2)O[C@@H]2C[C@@H]3[C@@H]4CCC5=CC(=O)C=C[C@@]5(C)[C@]4(F)[C@H](O)C[C@]3(C)[C@@]2(C(=O)CO)O1	.	-7%[9.22 µM]	.	-2%[7.66 µM]	.
Oc1ccc2ccccc2c1N=Nc1ccccc1F	?	.	2%	.	17µM*
CCCNC(=O)c1n[nH]c2c1CC(C(C)(C)CC)CC2 (stereo not drawn)	-1%	.	3%	.	?
CCCCOc1ccc(Cc2cnc(N)nc2N)cc1	14%	.	2%	.	-6%
CCN(CC)c1ccc(/C=N/N(c2ccccc2)c2ccccc2)c(O)c1	-1%	-10%	2%	0%	-11%
COc1ccc2oc(C(=O)Nc3ccc(N4CCOCC4)cc3)c(C)c2c1	0%	.	2%	.	6.7µM*
O=C(OCc1nnc(-c2ccccc2)o1)c1ccccc1	1%	9%	15%	-6%	15µM*
O=C(Cn1c(=O)nc(-c2ccccc2)c2ccccc21)N1CCN(c2ccc(F)cc2)CC1	.	.	.	.	-1%
CC1=N[C@@](C)(COC(=O)[C@]2(C)N[C@](C)(CO)CO2)COC1=O	.	-15%[9.22 µM]	.	-3%[7.66 µM]	.
CC(NC(=O)CCc1nnc(Cc2cccc(C(F)(F)F)c2)o1)C1CC1 (stereo not drawn)	14%	.	?	-5%	27µM*
CC(=O)Nc1nnc(SCC(=O)NC2CC2)s1	3%	.	1%	.	0%
C=C(C)C(=O)OC	.	1%	.	.	.
COc1ccc(NC(=O)c2oc3ccccc3c2NC(=O)c2cc(=O)c3c(C)cc(C)cc3o2)cc1	.	-4%	.	.	5%
COc1cccc(CNc2nc(-c3cccnc3)nc3ccccc23)c1	16%	3%	-6%	3%	-11%
COc1ccc(C(=O)NC23CC4CC(CC(C4)C2)C3)cc1	2%	.	18%	.	7.6µM*
SMILES	NPC1 promoter act	SMN2 splice enh	Rab9 prom act	KinaseGlo FLuc	FLuc counter
CCCC(=O)Nc1ccc(C(=O)/C=C/c2ccc(SC)cc2)cc1	-1%	-10%	18%	5%	?
Cc1ccc(SC[C@H](CC(C)C)N2CCN(CCc3ccccc3)CCC2=O)cc1	18%	.	12%	.	17µM*
c1csc(-c2nc3nc4ccccc4nc3n2Cc2ccc3c(c2)OCO3)c1	29%	?	?	-9%	2.7µM*
O=C(O)c1cc(-c2ccc(C(F)(F)F)cc2)nc2n[nH]c(-c3ccccc3)c12	.	.	.	.	3µM*
CCc1ccc(Nc2nnc(SCC(=O)N(C)CC(=O)Nc3ccccc3CC)s2)cc1	3%	-18%	0%	-1%	6.7µM*
COc1ccc(/C=C/C(=O)Nc2ccc(N3CCOCC3)cc2)cc1	1%	-29%	-3%	-2%	-15%
Cc1cccc(/C=C/C(=O)c2ccc(N3CCOCC3)cc2)c1	-3%	-29%	0%	0%	21µM*
CSc1nc2ccc(NC(=O)c3ccc(Cl)s3)cc2s1	2µM*	.	2.8µM*	.	1.9µM*
Cc1ccc(N(C)C(=O)CCS(=O)(=O)c2cc3c(cc2Cl)NC(=O)CO3)cc1	1%	.	2%	.	1.7µM*!
